Experimental data as given in PubChem BioAssay (Tox21).
The source made the active and inactive calls. Calls come from the whole dose curve; as a rule, active = well fitted curve in the direction sought with a large enough effect in the repeat runs; inconclusive = weak or mixed curves; inactive = flat fitted curve, though single readings scatter.

Assay: qHTS assay to test for compound auto fluorescence at 590 nm (red) in HepG2 cells (AID 720674)
Details: HepG2 autofluorescence, red 540/590 nm, 1 h; series mostly up to 91.3 µM; fluorescence, relative to Rose Bengal: at the top concentration
Excerpt: U.S. Tox21 Program National Center for Advancing Translational Sciences [NCATS] NIH Chemical Genomics Center [NCGC] U.S. Environmental Protection Agency [EPA] National Institutes of Environmental Health Sciences [NIEHS] National Toxicology Program [NTP] U.S. Food and Drug Administration [FDA] Tox21 Assay Overview: Compound auto fluorescence often interferes with screening of the compound library against various biological targets and signaling pathways. Some of these compounds may have fluorophoric properties. Such properties may interfere with the assay outputs resulting in false positives and/or negatives. To decrease such complications and ensure the compound activities are relevant in terms of biological response, the Tox21 10K compound library was screened for auto fluorescence. From the fluorophores used as reporter signals in our screening assays, the auto fluorescence equivalencies of compounds against three fluorophores have been evaluated: Triamterene, Fluorescein and Rose Bengal sodium for blue, green and red fluorescence, respectively. The fluorescence intensities were measured using Excitation/Emission wavelengths at 405/460nm, 485/535nm and 540/590nm for blue, green and red labels, respectively. This assay includes the red fluorescence data.
Tox21 Assay Protocol Summary: 2,000 HepG2 cells in 5 uL of culture medium (MEM containing 10% FBS) per well were dispensed into black wall/clear bottom 1536-well plates using a Multidrop Combi Dispenser (ThermoFisher Scientific, Waltham, MA). The assay plates were incubated overnight at 37 C to allow cell attachment to the well bottom, followed by the transfer of 23 nL compound or DMSO vehicle by a pintool work station (Kalypsys , San Diego, CA). After the assay plates were incubated for 1 hr at 37 C and 5% CO2, fluorescence intensities in the assay plates were measured by an Envision (PerkinElmer, Shelton, CT) plate reader using three labels for measuring blue, green and red fluorescence at […] 460, 535 and 590 nm respectively.
% is set by controls: 0 for no effect and ±100 for the full control effect.

Structure (SMILES)	fluorescence, relative to Rose Bengal	outcome
N#Cc1c(Cl)cccc1Cl	0.125% (inactive)	
O=C(Nc1ccccc1)c1ccccc1I	-0.19% (inactive)	
CCOC(=O)N(C)C(=O)CSP(=S)(OCC)OCC	0.252% (inactive)	
CCOP(=S)(OCC)Oc1cc(-c2ccccc2)on1	0.0811% (inactive)	
COc1ccc(C(=O)N2CCCC2=O)cc1	-0.188% [at 46 µM] (inactive)	
C=C(C)CN(CC)c1c([N+](=O)[O-])cc(C(F)(F)F)cc1[N+](=O)[O-]	-0.0535% (inactive)	
CCOP(=S)(OCC)Oc1nc(Cl)n(C(C)C)n1	0.246% (inactive)	
CCc1cc2c(s1)-n1c(C)nnc1CN=C2c1ccccc1Cl	-0.303% [at 46 µM] (inactive)	
N#CCNCC#N	0.146% (inactive)	
O=[N+]([O-])c1ccc2c3c(cccc13)CC2	-0.123% (inactive)	
CCN(CC)CCOC(=O)C(C)(c1ccccc1)c1ccccc1	0.0868% [at 46 µM] (inactive)	
O=[N+]([O-])c1cccc2cccnc12	0.0565% [at 95.7 µM] (inactive)	
O=C1OC(=O)C2C1C1(Cl)C(Cl)=C(Cl)C2(Cl)C1(Cl)Cl (stereo not given)	-0.0949% [at 95.7 µM] (inactive)	
CC1(C)CON(Cc2ccccc2Cl)C1=O	-0.299% (inactive)	
COP(=S)(OC)Oc1c(Cl)cc(C)cc1Cl	0.0849% (inactive)	
CCN(CC)C(C)C(=O)c1ccccc1 (stereo not given)	0.0018% [at 46 µM] (inactive)	
CSc1nc(N=[N+]=[N-])nc(NC(C)C)n1	-0.101% (inactive)	
CC1CCCCC1NC(=O)Nc1ccccc1 (stereo not given)	0.0908% (inactive)	
C=C(C)[C@@H]1CC=C(C=O)CC1	0.164% (inactive)	
ClC(Br)Br	-0.0299% (inactive)	

Structure (SMILES)	fluorescence, relative to Rose Bengal	outcome
COP(N)(=S)Oc1ccccc1C(=O)OC(C)C (stereo not given)	-0.183% (inactive)	
c1coc(-c2nc3ccccc3[nH]2)c1	0.19% (inactive)	
Cc1cnc[nH]1	0.0457% (inactive)	
CCCSP(=O)(OCC)Oc1ccc(Br)cc1Cl (stereo not given)	0.104% [at 46 µM] (inactive)	
COC(=O)c1ccccc1S(=O)(=O)NC(=O)N(C)c1nc(C)nc(OC)n1	0.108% [at 95.7 µM] (inactive)	
CC(Cl)(Cl)[N+](=O)[O-]	0.194% (inactive)	
CCCCOC(=O)c1ccccc1C(=O)O	-0.329% (inactive)	
O=NN1CCN(N=O)CC1	0.396% (inactive)	
Nc1n[nH]c(N)n1	-0.0874% [at 95.7 µM] (inactive)	
C#C[C@]1(O)C=C[C@H]2[C@@H]3CCC4=CC(=O)CC[C@@H]4[C@H]3CC[C@@]21CC	0.433% [at 46 µM] (inactive)	
CCC1(c2ccccc2)C(=O)N=C(O)NC1=O (stereo not given)	0.0475% (inactive)	
CC(C)(C)C(=O)C(Oc1ccc(Cl)cc1)n1cncn1 (stereo not given)	-0.404% (inactive)	
CCN(CC)C(=O)[C@@H]1C=C2c3cccc4[nH]cc(c34)C[C@H]2N(C)C1		inactive
CCC(Cl)[N+](=O)[O-] (stereo not given)	-0.182% [at 95.7 µM] (inactive)	
Cc1ccccc1CO[C@@H]1C[C@@]2(C(C)C)CC[C@]1(C)O2	0.122% (inactive)	
CC(C)(C)OC(=O)c1ncn2c1[C@@H]1CCCN1C(=O)c1c(Br)cccc1-2	0.123% [at 46 µM] (inactive)	
CCCCC(=O)Cl	-0.0931% (inactive)	
CCN(Cc1ccc(Cl)nc1)/C(=C/[N+](=O)[O-])NC	-0.131% [at 46 µM] (inactive)	
O=C(Oc1ccc(Br)cc1)N1CCN2CCC1CC2	0.35% (inactive)	
CC(=O)[C@H]1CC[C@H]2[C@@H]3CC[C@H]4C[C@H](O)CC[C@]4(C)[C@H]3C(=O)C[C@]12C	-0.0167% [at 46 µM] (inactive)	
